The whole screen tested about 5,500 compounds, of which about 2,000 (36%) were called active. About 18% were inconclusive and are not listed. Cut-off read from the data, not from the text of the source: active = normalized growth mostly below about 0.91 (no sharp cut-off); inconclusive = no clear call, values can overlap the other calls; inactive = mostly above about 0.92. The list shows a part of the results.
Experiment: chemical genetic growth profiling, strain panel (AID 1159580);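 note: tested at 20 µM; growth read once vehicle control cultures reached saturation at 30 °C; 1 = growth at the plate median or of vehicle wells; lower values mean less growth of the strain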
Details: S. cerevisiae deletion strains, growth OD

Measured: normalized growth

N#CCC(=O)Nc1ccccn1
inactive: locus YAL013W, strain DEP1, hits give low values 1.02 | locus YBR229C, strain ROT2, hits give low values 0.964 | locus YDL101C, strain DUN1, hits give low values 1.04 | locus YDR150W, strain NUM1, hits give low values 1.01 | locus YEL061C, strain CIN8, hits give low values 1.01 | locus YGR078C, strain PAC10, hits give low values 1.02 | locus YHR030C, strain SLT2, hits give low values 1.24 | locus YHR087W, strain rtc3, hits give low values 0.986 | locus YJR043C, strain POL32, hits give low values 1.01 | locus YJR075W, strain HOC1, hits give low values 1 | locus YKL190W, strain CNB1, hits give low values 1 | locus YLR039C, strain RIC1, hits give low values 1.01 | locus YLR058C, strain SHM2 (second series), hits give low values 0.995 | locus YLR085C, strain ARP6, hits give low values 1.06 | locus YLR262C, strain YPT6, hits give low values 0.989 | locus YML094W, strain GIM5, hits give low values 1.02 | locus YMR219W, strain ESC1, hits give low values 0.992 | locus YMR263W, strain SAP30, hits give low values 1.01 | locus YNL153C, strain GIM3, hits give low values 1.04 | locus YNL298W, strain CLA4 (second series), hits give low values 1.06 | locus YNL322C, strain KRE1, hits give low values 1.01 | locus YNR030W, strain Alg12, hits give low values 1.07 | locus YOL006C, strain TOP1, hits give low values 1.07 | locus YPL055C, strain LGE1, hits give low values 1.04 | locus YPL241C, strain CIN2, hits give low values 1.04 | locus YPR135W, strain CTF4, hits give low values 1.2

Reference: PubChem BioAssay AID1159580 (chemical genetic matrix, 2015)
